Inconclusive results are not listed. The source made the active and inactive calls. Unless noted, calls come from the whole dose curve; as a rule, active = well fitted curve in the direction sought with a large enough effect in the repeat runs; inconclusive = weak or mixed curves; inactive = no such curve, though single readings can be large; an effect the other way counts as inactive or inconclusive.
How the values were obtained:
[1] = qHTS assay to identify small molecule antagonists of the thyroid receptor (TR) signaling pathway - cell viability counter screen (AID 743064); note: nearly all actives have a fitted effect of over 50% in size
Outline: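 Compounds were tested on GH3.TRE-Luc cells in the presence of T3 at 1 nM final. Following 23.5 h at 37 °C, cell viability was quantified by CellTiter-Fluor.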

[2] = qHTS assay to identify small molecule antagonists of the thyroid receptor (TR) signaling pathway (AID 743065); note: series mostly up to about 70 µM; nearly all actives have a fitted effect of over 55% in size
Outline: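 GH3.TRE-Luc rat pituitary cells (two TREs driving luciferase) were dosed with compound, then stimulated with 1 nM T3 (final) for 23.5 h at 37 C. ONE-Glo luminescence was the read-out, with CellTiter-Fluor fluorescence as the cytotoxicity counter-screen.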

[3] = tested on: thyroid hormone receptor (rat, GH3 cells); test: qHTS assay to identify small molecule agonists of the thyroid receptor (TR) signaling pathway (AID 743066; calls by dose curve)
[4] = molecular target: Estrogen receptor (Homo sapiens) (UniProt P03372); test: qHTS assay to identify small molecule antagonists of the estrogen receptor alpha (ER-alpha) signaling pathway (AID 743069; active = well fitted curve in the direction sought with a large enough effect in the signal ratio in the repeat runs, not every such curve was filed as active; the % refers to the signal ratio)
Outline: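 HEK293 ER-alpha-UAS-bla GripTite cells, held overnight in 2% charcoal-stripped FBS, 5,000 cells/well, preincubated 4 h, then compound plus 17beta-estradiol for 18 h at 37C. Beta-lactamase read by LiveBLAzer B/G FRET substrate, 2 h at room temperature.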

[5] = qHTS assay to identify small molecule antagonists of the estrogen receptor alpha (ER-alpha) signaling pathway - cell viability counter screen (AID 743074; calls by dose curve;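 note: HEK293 cells carrying ER-alpha-UAS-bla reporter stimulated with 17beta-estradiol; nearly all actives have a fitted effect of over 45% in size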)
[6] = molecular target: Estrogen receptor (Homo sapiens) (UniProt P03372); test: qHTS assay to identify small molecule agonists of the estrogen receptor alpha (ER-alpha) signaling pathway (AID 743075; calls by dose curve; note: potency is the fitted concentration of half-maximal effect)
[7] = molecular target: Estrogen receptor (Homo sapiens) (UniProt P03372); test: qHTS assay to identify small molecule agonists of the estrogen receptor alpha (ER-alpha) signaling pathway using the BG1 cell line (AID 743079); note: nearly all actives have a fitted effect of over 20% in size; note: potency is the fitted concentration of half-maximal effect
[8] = qHTS assay to identify small molecule antagonists of the estrogen receptor alpha (ER-alpha) signaling pathway using the BG1 cell line (AID 743080; calls by dose curve;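 note: BG1 cells stimulated with 17beta-estradiol alongside compound; series mostly up to about 70 µM; nearly all actives have a fitted effect of over 25% in size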)
Outline: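 BG1-Luc-4E2 cells (endogenous full-length ER-alpha, 4xERE luciferase) hormone-starved 5 days in charcoal-stripped FBS, plated 4,000/well for 24 h, then compound plus 17beta-estradiol for 21.5 h at 37 C; ONE-Glo luminescence read.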

[9] = qHTS assay to identify small molecule antagonists of the estrogen receptor alpha (ER-alpha) signaling pathway using the BG1 cell line - cell viability counter screen (AID 743081);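 note: compound given together with 17beta-estradiol as the ER stimulus; series mostly up to about 70 µM; nearly all actives have a fitted effect of over 45% in size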
Aromatase (Homo sapiens) = Aromatase (Homo sapiens) (UniProt P11511); test: qHTS assay to identify aromatase inhibitors (AID 743083); note: series mostly up to about 70 µM; nearly all actives have a fitted effect of over 55% in size

Measured: Potency

Sequence of Estrogen receptor (Homo sapiens) (P03372 whole entry, looked up): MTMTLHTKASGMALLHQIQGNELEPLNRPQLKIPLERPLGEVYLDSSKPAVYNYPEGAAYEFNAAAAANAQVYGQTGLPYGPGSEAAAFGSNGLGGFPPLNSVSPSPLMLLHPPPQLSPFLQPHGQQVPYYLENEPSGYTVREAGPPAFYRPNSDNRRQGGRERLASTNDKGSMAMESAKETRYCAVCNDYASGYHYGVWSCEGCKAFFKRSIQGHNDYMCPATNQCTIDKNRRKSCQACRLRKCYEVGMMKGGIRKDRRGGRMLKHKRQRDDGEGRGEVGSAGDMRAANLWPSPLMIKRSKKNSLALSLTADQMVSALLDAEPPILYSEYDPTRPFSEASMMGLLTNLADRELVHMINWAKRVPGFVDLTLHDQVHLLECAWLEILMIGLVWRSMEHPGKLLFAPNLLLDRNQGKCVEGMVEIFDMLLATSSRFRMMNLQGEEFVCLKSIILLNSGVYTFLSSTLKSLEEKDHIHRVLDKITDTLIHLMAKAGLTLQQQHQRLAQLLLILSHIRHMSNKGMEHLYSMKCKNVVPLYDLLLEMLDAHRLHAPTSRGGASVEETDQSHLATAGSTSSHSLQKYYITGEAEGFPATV
Sequence of Aromatase (Homo sapiens) (P11511 whole entry, looked up): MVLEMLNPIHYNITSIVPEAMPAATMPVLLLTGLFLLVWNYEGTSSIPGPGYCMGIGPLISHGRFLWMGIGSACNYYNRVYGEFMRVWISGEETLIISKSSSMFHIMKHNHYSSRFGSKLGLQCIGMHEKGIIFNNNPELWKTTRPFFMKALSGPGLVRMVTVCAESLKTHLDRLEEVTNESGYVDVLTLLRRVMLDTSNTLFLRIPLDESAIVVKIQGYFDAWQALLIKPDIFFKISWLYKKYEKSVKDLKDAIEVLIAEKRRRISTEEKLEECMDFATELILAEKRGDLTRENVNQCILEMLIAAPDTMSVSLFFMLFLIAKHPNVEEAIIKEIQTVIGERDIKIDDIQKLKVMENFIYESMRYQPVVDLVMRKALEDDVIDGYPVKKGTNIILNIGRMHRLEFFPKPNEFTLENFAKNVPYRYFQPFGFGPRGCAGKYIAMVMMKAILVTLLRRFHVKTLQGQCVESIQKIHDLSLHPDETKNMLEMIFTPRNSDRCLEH

CCCCCCCCCCOC(C)=O
active: [7] 61.1 µM
inactive: all other assays above

O=C1CCCCO1
inactive: all assays above

CC12CCC(C1)C(C)(C)C2O (centres undefined)
inactive: all assays above

CC(C)(C)NC[C@H](O)COc1cccc2c1CCCC2=O
inactive: all assays above

O=C(Cn1ccnc1[N+](=O)[O-])NCc1ccccc1
inactive: all assays above

CCO[Si](CC)(OCC)OCC
inactive: all assays above

O=C[O][Al]([O]C=O)[O]C=O
inactive: all assays above

C[Si]1(C)O[Si](C)(C)O[Si](C)(C)O[Si](C)(C)O[Si](C)(C)O1
inactive: all assays above

O=C1CCC(=O)N1Cl
inactive: all assays above

COC(=O)/C=C\C(=O)O
inactive: all assays above

c1ccc(B(c2ccccc2)c2ccccc2)cc1
active: [6] 30.9 µM [activator] | [7] 34.3 µM
not listed: [8]
inactive: all other assays above

ONc1ccccc1
active: [7] 60.5 µM
not listed: [8]
inactive: all other assays above

C/C(CC(C)C)=N\O
inactive: all assays above

[O]=[Mo](=[O])=[O]
inactive: all assays above

CCCSSCCC
inactive: all assays above

CCCCCCCCCOC(=O)c1ccccc1C(=O)OCCCCCCCCC
inactive: all assays above

CCO
inactive: all assays above

CO[C@@]1(NC(=O)Cc2cccs2)C(=O)N2C(C(=O)O)=C(COC(N)=O)CS[C@@H]21
inactive: all assays above

O=C(CCCCC(=O)Nc1c(I)cc(I)c(C(=O)O)c1I)Nc1c(I)cc(I)c(C(=O)O)c1I
not listed: [9]
inactive: all other assays above

CC(=O)OCC(=O)Nc1cc(C#N)cc(NC(=O)COC(C)=O)c1Cl
not listed: [9]
inactive: all other assays above

O=C=NCC1CCCC(CN=C=O)C1 (centres undefined)
inactive: all assays above

CC1(C)Cc2cccc(N)c2O1
inactive: all assays above

CC1(C)O[C@H]2CC(=O)OC[C@]23[C@H]2CC[C@@]4(C)[C@H](c5ccoc5)OC(=O)[C@H]5O[C@]54[C@]2(C)C(=O)C[C@@H]13
active: [7] 13.3 µM
not listed: [8] | [9]
inactive: all other assays above

CC(C)Nc1ccccc1
inactive: all assays above

COc1ccc2c(c1)c1c3n2CCN(C)C3=NCC1
inactive: all assays above

Source: PubChem BioAssay (Tox21)
